Screening results deposited in PubChem BioAssay by National Center for Advancing Translational Sciences (NCATS).
TDP1 cell noCPT – qHTS for Inhibitors of human tyrosyl-DNA phosphodiesterase 1 (TDP1): qHTS in cells in absence of CPT; DT40 Tdp1-/- hTDP1 cells, no CPT, ATP luminescence, 48 h; Potency, µM (highest dose often 46.2 µM), actives largely listed as inhibitors; 15% of 420,000 active; AID 686978, 2013; also: nearly all actives have a fitted effect of over 55% in size
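Growth kinetics read by CellTiter-Glo luminescence after ≥48 hr at 37 °C. Cells: DT40 Tdp1-/- stably carrying human TDP1, 400 per well, compound exposure in the absence of CPT (DMSO vehicle).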
HT1080-NT tox – kills 2HG-producing HT-1080-NT fibrosarcoma cells. HT-1080-NT fibrosarcoma viability, CellTiter-Glo ATP luminescence, 48 h. Potency, µM (top dose mostly 46.1 µM), usual class: cytotoxic. 1.6% of 360,000 active;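 also: NT is the 2HG producing partner of a matched IDH1 knockdown line; nearly all actives have a fitted effect of over 55% in size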
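Toxicity toward the 2HG-producing NT line was scored as %Activity, normalised to DMSO and no-cell wells, from CellTiter-Glo luminescence after 48 hours' treatment.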
HT1080 IDH1KD tx – HT-1080 IDH1 knockdown cell toxicity (counter line); HT-1080 IDH1 knockdown viability, ATP luminescence, 48 h; Potency, µM (titrated, usually from 46.1 µM), usual class: cytotoxic; 2% of 360,000 active; AID 686971
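HT-1080-IDH1KD cells (IDH1 knocked down), 750/well in RPMI with 5% FBS, treated with compound 48 h at 37 degrees C. Viability by CellTiter-Glo luminescence, normalised to DMSO and no-cell wells; concentration-response curves classed.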
TDP1 cell CPT – DT40-hTDP1 cell growth loss with CPT | chicken DT40 Tdp1-/-;hTDP1 cells + 20 nM CPT, ATP luminescence, 48 h | AID 686979 | Potency, µM (titrated, usually from 46.2 µM), hits mostly inhibitors | 12% of 420,000 active; also: nearly all actives have a fitted effect of over 55% in size
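Cell growth measured by CellTiter-Glo luminescence after a minimum 48 h, 37 C compound exposure with 20 nM CPT in Tdp1-knockout DT40 cells stably expressing hTDP1, seeded 400/well; qHTS titration format.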
IL-1B inflam inh – blocks inflammasome-driven IL-1 beta release. THP-1 LPS/ATP IL-1B secretion, AlphaLISA, 16 h; active compounds read low. activity change, % at 57.5 µM. 4.7% of 360,000 active; in the data active = activity change below about -50%; inconclusive = mostly about -30% to -49%
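Secreted IL-1B measured by AlphaLISA bead assay after 16 h compound exposure of THP-1 cells; compounds (final up to 57.5 uM) added 1 h before LPS (250 ng/mL) and ATP (1.25 mM) stimulation; lower signal means less secretion.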
Of the large screens only hits and unclear results are named; the others gave an inactive call. Sampled rows, rich in hits. Any-hit rate of the full collection: about 19%. Unless noted, calls follow the shape of the dose curve; as a rule, active = well fitted curve in the direction sought with a large enough effect; inconclusive = small, poorly fitted or top-dose-only effect, or another doubt; inactive = no such curve, though single readings can be large; an effect the other way counts as inactive or inconclusive.

O=C(Nc1cccnc1)c1ccc(COc2cc(Cl)ccc2Cl)o1	TDP1 cell noCPT 18µM, HT1080-NT tox inconclusive, HT1080 IDH1KD tx 23µM, TDP1 cell CPT inconclusive
CCCCNC(=O)C[C@@H]1C[C@@]2(C(=O)OC)CCCCC=C2N(Cc2ccc(Cl)cc2Cl)C1=O	TDP1 cell noCPT 16µM, HT1080-NT tox inconclusive, TDP1 cell CPT inconclusive
CCOC(=O)c1cc(S(=O)(=O)Nc2ccccc2)[nH]n1	none (no result: HT1080-NT tox, HT1080 IDH1KD tx, IL-1B inflam inh)
N#CCC(=N)N1CCN(c2ccc(F)cc2)CC1	none
Cc1ccc(C2(C)NC(=O)N(CC(=O)Nc3ccc(-c4nc5ccc(C)cc5s4)cc3)C2=O)cc1 (stereo not given)	TDP1 cell noCPT 10.3µM, HT1080 IDH1KD tx inconclusive, TDP1 cell CPT inconclusive
Cc1ccc2cc(CN(Cc3ccco3)Cc3nnnn3Cc3ccco3)c(=O)[nH]c2c1	TDP1 cell noCPT 11µM, TDP1 cell CPT inconclusive (no result: HT1080-NT tox, HT1080 IDH1KD tx, IL-1B inflam inh)
CCN(CCNC(=O)C1CCCN(c2ncnc3c2nc2n3CCCCC2)C1)Cc1ccccc1 (stereo not given)	TDP1 cell noCPT 25.9µM, TDP1 cell CPT inconclusive
O=C(O)CC(Sc1n[nH]c(=S)s1)C(=O)O (stereo not given)	none
O=C(Nc1nn(Cc2ccc(Cl)cc2)cc1Br)c1ccc(COc2ccccc2Cl)o1	TDP1 cell noCPT 26µM, TDP1 cell CPT 26µM, IL-1B inflam inh inconclusive
COc1cc(=O)n2c(c1C(=O)NC(C)c1ccco1)CCN(C(=O)c1cccc(C)c1C)CC2 (stereo not given)	TDP1 cell CPT 0.164µM (no result: HT1080-NT tox, HT1080 IDH1KD tx, IL-1B inflam inh)
CCCCc1nnc(NC(=O)c2ccccc2OCc2c(C)noc2C)s1	TDP1 cell noCPT 23µM, TDP1 cell CPT 16µM
CCC(=O)N1CCc2cc(S(=O)(=O)N3CCN(c4ccccc4)CC3)ccc21	none
Cc1ccc(NC(=O)CN2CCN(C(=O)c3ccco3)CC2)cc1S(=O)(=O)N(C)C	none
CC(C)n1c(SCC(=O)Nc2ccc3c(c2)OCO3)nc2c1c(=O)n(C)c(=O)n2C	TDP1 cell noCPT inconclusive, TDP1 cell CPT inconclusive
Cc1ccc(NC(=O)CSc2nnc3scc(-c4ccc(Cl)cc4)n23)cc1	none (no result: HT1080-NT tox, HT1080 IDH1KD tx, IL-1B inflam inh)
COc1ccc(-c2c(C)nn3c(N)c(C#N)cnc23)cc1OC	TDP1 cell noCPT 13µM, TDP1 cell CPT 7.3µM
C#Cc1ccc([C@@H]2C=C(C(=O)N3CCN(Cc4ccc5c(c4)OCO5)CC3)O[C@H](OCCCCO)C2)cc1	TDP1 cell noCPT inconclusive, TDP1 cell CPT inconclusive
Cc1ccc(S(=O)(=O)N2CC3(O)CN(C(=O)OC(C)C)N(C(=O)OC(C)C)CC3(OC(=O)Nc3cccs3)C2)cc1 (stereo not given)	TDP1 cell noCPT 18µM, TDP1 cell CPT inconclusive, IL-1B inflam inh -80
CCOC(=O)C1=C(N)Oc2ccc(Br)cc2C1C(C#N)C(=O)OCC (stereo not given)	none (no result: HT1080-NT tox, HT1080 IDH1KD tx, IL-1B inflam inh)
Cc1ccc(CNC(=O)C2CCN(S(=O)(=O)c3cc(-c4noc(C)n4)ccc3C)CC2)cc1	TDP1 cell noCPT 2.6µM, TDP1 cell CPT 4.6µM (no result: HT1080-NT tox, HT1080 IDH1KD tx, IL-1B inflam inh)
Oc1[nH]c2ccccc2c1N=NC(=S)NCC1CCCO1 (stereo not given)	TDP1 cell noCPT inconclusive, TDP1 cell CPT inconclusive, IL-1B inflam inh inconclusive
CCCCN(C(=O)c1c(CC)noc1C)c1c(N)n(CCC)c(=O)[nH]c1=O	none
CCC(=O)N(Cc1cc2cc(OC)ccc2[nH]c1=O)c1ccc(C)cc1	TDP1 cell noCPT 10µM, TDP1 cell CPT inconclusive
COc1cc(-c2cc3n(C)c(C)c(CCC(=O)NC4CCC(C)CC4)c(=O)n3n2)cc(OC)c1OC (stereo not given)	TDP1 cell noCPT 13µM, TDP1 cell CPT 15µM (no result: HT1080-NT tox, HT1080 IDH1KD tx, IL-1B inflam inh)
C[C@H](O)[C@@H]1C(=O)N2CCc3ccc(N4CCOCC4)cc3[C@@H]2C[C@@H]1N(C)S(=O)(=O)c1ccccc1	TDP1 cell CPT inconclusive
c1ccc(CN2CCN(c3nc(-c4ccccn4)nc4ccccc34)CC2)cc1	none
COc1cccc(OC)c1OCCN1CCCC1	TDP1 cell noCPT inconclusive
CCN(CC)C(=O)Cn1cc(/C=C(\C#N)C(=O)N2CCN(c3ccccc3)CC2)c2ccccc21	TDP1 cell noCPT inconclusive, TDP1 cell CPT 21µM
O=C(NCc1ccon1)C1CCC(=O)N(CCc2cccc(F)c2)C1 (stereo not given)	none
CN(Cc1ccccc1)C(=O)c1cccc(NC(=O)Cc2ccc(NC(=O)C3CCCN(C(=O)CCc4ccccc4)C3)cc2)c1 (stereo not given)	TDP1 cell noCPT 15µM, TDP1 cell CPT 23µM
COC(=O)c1ccc(CSc2nc3ccccc3c(=O)n2-c2ccc(OC)c(OC)c2)o1	TDP1 cell noCPT inconclusive, TDP1 cell CPT 16µM, IL-1B inflam inh inconclusive
